According to PubChem BioAssay (NCI):
This is part of a sample that, as a whole, favours compounds with a hit. Of some 83,000 tested, about 20% had one in any assay.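 Interpretation: 100, growth as untreated; towards 0, rising growth inhibition; 0, no net growth; 0 to -100, cell death. Compounds scoring below 10 were considered active.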 Calls of active or inactive are those of the source.

Legend:
Experiment in all cases: NCI-60 one-dose screen, 48 h (100 = growth as untreated, 0 = no growth, -100 = all killed)
Details in all cases: 10 µM unless noted
[1] = test system: SR leukemia
[2] = test system: RPMI-8226 leukemia
[3] = test system: OVCAR-8 ovarian
[4] = test system: OVCAR-5 ovarian
[5] = test system: OVCAR-4 ovarian
[6] = test system: SK-OV-3 ovarian
[7] = test system: IGROV1 ovarian
[8] = test system: OVCAR-3 ovarian
[9] = test system: NCI/ADR-RES ovarian
[10] = test system: T-47D breast
[11] = test system: BT-549 breast
[12] = test system: MDA-MB-435 melanoma
[13] = test system: SW-620 colon
[14] = test system: MCF7 breast
[15] = test system: HCT-116 colon
[16] = test system: HCC-2998 colon
[17] = test system: KM12 colon
[18] = test system: HS 578T breast

Measured: growth

Cc1[nH]n(C(=O)c2ccncc2)c(=O)c1N=Nc1ccc(S(=O)(=O)Nc2ccncn2)cc1
inactive: [1] 78.1% | [2] 60.1% | [3] 104% | [4] 114% | [5] 103% | [6] 111% | [7] 101% | [8] 106% | [9] 114% | [10] 113% | [11] 127% | [12] 117% | [13] 108% | [14] 102% | [15] 92.6% | [16] 113% | [17] 109%

CCNc1ncnc2n[nH]nc12
inactive: [1] 94% | [2] 95.5% | [3] 99.6% | [4] 103% | [5] 94.7% | [6] 101% | [7] 111% | [8] 106% | [9] 108% | [10] 99.2% | [11] 94% | [12] 99.5% | [13] 95.8% | [14] 98.3% | [15] 98.8% | [16] 106% | [17] 105%

COc1ccc(-c2nn(-c3ccc(NC(=O)Nc4ccc(Cl)c(Cl)c4)cc3)cc2-c2ccncc2)cc1Cl
active: [1] 5.18% | [2] -30% | [8] 7.34% | [12] 6.69% | [15] 0.339% | [17] 2.25%
inactive: [3] 11.6% | [4] 22.6% | [5] 49.4% | [6] 34.6% | [7] 36.6% | [9] 12.8% | [10] 22.4% | [11] 14.2% | [13] 17.6% | [14] 13.3% | [16] 10.4%

Oc1ccc(O)c(-[n+]2ccccc2)c1
inactive: [1] 93.7% | [2] 99.7% | [3] 99.5% | [4] 108% | [5] 108% | [6] 98.7% | [7] 107% | [8] 109% | [18] 96% | [9] 108% | [10] 110% | [12] 109% | [13] 96.9% | [14] 102% | [15] 93.3% | [16] 102% | [17] 107%

O=C(Nc1ccc(-n2ccc3c(NC(=O)c4ccccc4)ncnc32)cc1)Nc1ccc(Cl)c(C(F)(F)F)c1
active: [1] 6.03% | [2] -38% | [3] -25.3% | [5] -42.8% | [7] -3.16% | [8] -86.6% | [12] 7.71% | [14] -51.3% | [15] -77.6% | [17] -25.4%
inactive: [4] 17.8% | [6] 79.2% | [9] 16% | [10] 12% | [11] 56% | [13] 12.6% | [16] 30.8%

O=C(Nc1ccc(-n2ccc3c(NC(=O)c4ccccc4)nccc32)cc1)Nc1cccc(C(F)(F)F)c1
inactive: [1] 18.8% | [2] 19.4% | [3] 48.5% | [4] 81.8% | [5] 26% | [6] 92.2% | [7] 54.1% | [8] 15.2% | [9] 65.7% | [10] 57.6% | [11] 74% | [12] 61.4% | [13] 63.4% | [14] 47.7% | [16] 67.8% | [17] 11.2%
active: [15] 4.34%

Nc1ncnc2c1c(-c1ccc(Oc3ccccc3)cc1)nn2C[C@H]1SSC[C@H]1O
active: [1] -40% | [6] -20.8% | [7] -26.5% | [8] -9.53% | [10] -20.6% | [12] -74.6% | [14] -53.9% | [15] -69.3% | [17] 9.93%
inactive: [2] 42.8% | [3] 20.5% | [4] 64.1% | [5] 25.6% | [9] 22.4% | [11] 38.9% | [13] 69.2% | [16] 11.2%

O=C(NCCNc1nccc(-c2c(-c3cccc(O)c3)nc3sccn23)n1)c1ccccc1O
inactive: [1] 63.2% | [2] 11.6% | [3] 41.3% | [4] 88.7% | [5] 96.2% | [6] 60.5% | [7] 31.6% | [8] 60.2% | [9] 73.6% | [10] 61.8% | [11] 45.7% | [12] 14.3% | [13] 77.9% | [14] 37% | [15] 25.9% | [16] 81% | [17] 46.7%

Cc1cc(O[C@@H]2O[C@@H](C)[C@H](O)[C@@H](O)[C@H]2O)c2c3c(c(O[C@@H]4O[C@@H](C)[C@H](O)[C@@H](O)[C@H]4O)cc2c1)C(=O)c1c(O)cccc1C3=O
inactive: [1] 82.6% | [2] 57.2% | [3] 22.9% | [4] 98.5% | [5] 81.8% | [6] 83.6% | [7] 89.3% | [8] 93.7% | [9] 36.4% | [10] 56.6% | [12] 92.8% | [13] 93.4% | [14] 81% | [15] 81% | [16] 91.1% | [17] 86.8%
active: [11] 6.47%

O=S(c1ccccc1)c1ccc2nnnn2n1 (stereo unspecified)
inactive: [1] 85.2% | [2] 95.7% | [3] 108% | [4] 110% | [5] 111% | [6] 114% | [7] 75.8% | [8] 83.8% | [9] 106% | [10] 91.7% | [11] 98.1% | [12] 108% | [13] 59.9% | [14] 86.3% | [15] 60.7% | [16] 113% | [17] 98.2%

S=c1[nH]nc(Cn2c3ccccc3c3ccncc32)o1
inactive: [1] 99.9% | [2] 97.3% | [3] 94.2% | [4] 102% | [5] 96.7% | [6] 94.5% | [7] 103% | [8] 97.8% | [9] 102% | [10] 96% | [11] 105% | [12] 102% | [13] 104% | [14] 109% | [15] 102% | [16] 106% | [17] 102%

O=C(Nc1ccc(-n2ccc3c(NC(=O)c4ccccc4)ncnc32)cc1)Nc1ccc(Cl)c(Cl)c1
active: [1] -6.07% | [2] -1.3% | [3] 0.377% | [5] -74.1% | [7] -2.23% | [8] -67.1% | [12] 5.82% | [13] -2.62% | [14] 0.297% | [15] -82.8% | [17] -8.64%
inactive: [4] 39.6% | [6] 67.9% | [9] 53.2% | [10] 33.5% | [11] 33.3% | [16] 32.7%

O=C(Nc1cccc(-n2ccc3c(NC(=O)c4ccccc4)nccc32)c1)c1cccc(C(F)(F)F)c1
inactive: [4] 32.5% | [5] 72.9% | [6] 12.1% | [7] 15.9% | [10] 55.8% | [13] 20.2% | [14] 19% | [16] 31.8%
active: [1] 1.05% | [2] -36.1% | [3] 3.8% | [8] -8.09% | [9] -1.18% | [11] -6.35% | [12] 1.38% | [15] 1.3% | [17] -3.3%

Nc1nc(Cl)c2c(C(F)(F)F)cn(CC3CCNCC3)c2n1
active: [1] -38.7% | [3] -16.3% | [7] -62.8%
inactive: [2] 83.7% | [4] 110% | [5] 101% | [6] 107% | [8] 94.7% | [9] 109% | [10] 104% | [11] 103% | [12] 76.5% | [13] 22.4% | [14] 103% | [15] 48.3% | [16] 78.9% | [17] 101%

O=C(Nc1ccc(-n2cc(-c3ccncc3)c(-c3ccc(O)c(Cl)c3)n2)cc1)Nc1ccc(Cl)c(C(F)(F)F)c1
inactive: [3] 15.2% | [4] 43.4% | [5] 42.2% | [6] 32.6% | [7] 22.8% | [9] 17.9% | [10] 29.2% | [13] 19.6% | [14] 15% | [16] 22%
active: [1] 4.23% | [2] -19.2% | [8] 1.16% | [11] -19.4% | [12] -0.731% | [15] 6.73% | [17] 6.77%

COc1ccc(-c2nn(-c3ccc(NC(=O)c4cc(C(F)(F)F)cc(C(F)(F)F)c4)cc3)cc2-c2ccncc2)cc1Cl
inactive: [1] 73.6% | [2] 10.7% | [3] 68.2% | [4] 64% | [5] 90.5% | [6] 78.4% | [7] 74.7% | [8] 60.1% | [9] 63.5% | [10] 52.9% | [11] 71% | [12] 67.4% | [13] 72.1% | [14] 66.9% | [15] 42.7% | [16] 77.5% | [17] 53.2%

COc1ccc(-c2nn(-c3ccc(NC(=O)Nc4cc(C(F)(F)F)cc(C(F)(F)F)c4)cc3)cc2-c2ccncc2)cc1Cl
active: [1] 1.23% | [2] -29.3% | [8] 3.27% | [12] 8.04% | [15] 2.45% | [17] 7.63%
inactive: [3] 12.9% | [4] 17.7% | [5] 47% | [6] 22.9% | [7] 26.3% | [9] 14% | [10] 25.3% | [11] 17.5% | [13] 19.5% | [14] 15.5% | [16] 12.3%

Nc1ncnc2c1ccn2-c1cccc(NC(=O)c2cccc(C(F)(F)F)c2)c1
inactive: [1] 54.6% | [2] 52.9% | [3] 78% | [4] 81.4% | [5] 68.7% | [6] 93.3% | [7] 87.5% | [8] 80% | [9] 78.4% | [10] 59.2% | [11] 89.9% | [12] 59% | [13] 90.2% | [14] 58.6% | [15] 68.5% | [16] 98.6% | [17] 54%
